Test [1] in a line: qHTS assay to identify small molecule antagonists of the peroxisome proliferator-activated receptor delta (PPARd) signaling pathway - cell viability counter screen (AID 743213). Further: nearly all actives have a fitted effect of over 50% in size. Further: potency means the concentration at half of the fitted maximal effect. In short, it runs like this:
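Agonist-stimulated (L165041, 300 nM final) HEK293H PPARd UAS-bla cells are exposed to compounds for 17 h at 37 C, and ATP-based luminescence (CellTiter-Glo) from the same wells reports cytotoxicity.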

The target in test [2] is Peroxisome proliferator-activated receptor delta (Homo sapiens) (UniProt Q03181). The test can be described thus: qHTS assay to identify small molecule antagonists of the peroxisome proliferator-activated receptor delta (PPARd) signaling pathway (AID 743215; active means well fitted inhibition curve with a large enough effect in the signal ratio in the repeat runs, not every such curve was filed as active; the % refers to the signal ratio; further: series mostly up to about 62 µM). In short, it runs like this:
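Fluorescence from cleaved LiveBLAzer B/G FRET substrate (2 h, room temperature) reports PPARd-driven beta-lactamase in HEK293H UAS-bla cells. Cells had been treated 17 h at 37 C with compound plus 300 nM final L165041.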

The nature of test [3]: qHTS assay to identify small molecule agonists of the farnesoid-X-receptor (FXR) signaling pathway - cell viability counter screen (AID 743218). Further: nearly all actives have a fitted effect of over 45% in size. Further: potency means the concentration at half of the fitted maximal effect. Put shortly:
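Readout: CellTiter-Glo luminescence, 30 min RT, multiplexed after the FXR-bla FRET reading. HEK 293T FXR-UAS-bla cells received compound 5 h post-plating and were incubated 16 h at 37 C.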

Test [4] is described as follows: qHTS assay to identify small molecule antagonists of the farnesoid-X-receptor (FXR) signaling pathway - cell viability counter screen (AID 743221; active means well fitted cell-killing curve with a large enough effect in the repeat runs, not every such curve was filed as active; further: nearly all actives have a fitted effect of over 50% in size; further: potency means the concentration at half of the fitted maximal effect). Put shortly:
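CellTiter-Glo, 30 min RT, luminescence; same wells as the LiveBLAzer FRET read. Cells: FXR-UAS-bla HEK 293T. Treatment: compound with chenodeoxycholic acid 50 uM final, 16 h at 37 C.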

The target in test [5] is Vitamin D3 receptor (Homo sapiens) (UniProt P11473). The test can be described thus: qHTS assay to identify small molecule agonists of the vitamin D receptor (VDR) signaling pathway (AID 743222; calls by dose curve). In short, it runs like this: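 Following 4 h attachment at 37C, VDR-bla cells (2,000 per well) received DMSO-dissolved compounds or controls. After 16 h incubation, LiveBLAzer B/G FRET substrate was added and fluorescence read 2 h later at room temperature.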

The target is the same in test [6]. Kind of test: qHTS assay to identify small molecule antagonists of the vitamin D receptor (VDR) signaling pathway (AID 743223; active means well fitted inhibition curve with a large enough effect in the signal ratio in the repeat runs, not every such curve was filed as active; the % refers to the signal ratio). Put shortly:
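After VDR-bla cells are plated and left 4 h at 37C, DMSO-dissolved compounds and 3 nM (final) calcitriol agonist are added. Incubation continues 16 h at 37C; FRET beta-lactamase substrate then develops 2 h at room temperature.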

Test [7] is described as follows: qHTS assay to identify small molecule antagonists of the vitamin D receptor (VDR) signaling pathway - cell viability counter screen (AID 743225). Further: nearly all actives have a fitted effect of over 50% in size. Further: potency means the concentration at half of the fitted maximal effect. Put shortly: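 Cytotoxicity toward the VDR-bla HEK 293T line was scored by ATP-based CellTiter-Glo luminescence, read in the wells already used for the beta-lactamase readout after 16 h compound treatment under 3 nM 1-alpha,25-dihydroxyvitamin D3 stimulation.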

Test [8] can be described thus: qHTS assay to identify small molecule agonists of the NFkB signaling pathway - cell viability counter screen (AID 1159515; calls by dose curve; further: nearly all actives have a fitted effect of over 55% in size; further: potency means the concentration at half of the fitted maximal effect). Put shortly:
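Plate 2,000 NFkB-bla ME-180 cells/well; incubate overnight. Add compounds, 5 hr at 37 C. Add FRET substrate, 1.5 hr RT. Add CellTiter-Glo, 30 min RT; read luminescence.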

A short description of test [9]: qHTS assay to identify small molecule agonists of the endoplasmic reticulum stress response signaling pathway (AID 1159516; active means well fitted activation curve with a large enough effect in the signal ratio in the repeat runs, not every such curve was filed as active; the % refers to the signal ratio). In short, it runs like this: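 Beta-lactamase expression from the ER stress response element in HeLa reporter cells is quantified with the LiveBLAzer B/G FRET substrate, read at 405 nm excitation after 2 hr at room temperature, following 5 hr compound treatment at 37 C.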

Test [10] is described as follows: qHTS assay to identify small molecule antagonists of the retinoid-related orphan receptor gamma (ROR-gamma) signaling pathway - cell viability counter screen (AID 1159520). Further: nearly all actives have a fitted effect of over 50% in size. Further: potency means the concentration at half of the fitted maximal effect. Put shortly: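 Tet-on ROR gamma CHO cells (1,000/well) were plated 4 hr, given compounds in DMSO for 2 hr at 37 C, then induced with 1 uM final doxycycline for 16 hr. Viability was read as ATP by CellTiter-Glo luminescence after 30 min.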

A short description of test [11]: qHTS assay to identify small molecule agonists of the peroxisome proliferator-activated receptor delta (PPARd) signaling pathway - cell viability counter screen (AID 743211). Further: nearly all actives have a fitted effect of over 55% in size. Further: potency means the concentration at half of the fitted maximal effect. Put shortly:
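Multiplexed format: after the 2 h room-temperature LiveBLAzer B/G FRET step, CellTiter-Glo was added to the same wells. Luminescence after 30 min gave cell viability; compound exposure was 17 h at 37C.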

The target of test [12] is Nuclear receptor ROR-gamma (Homo sapiens) (UniProt P51449). Kind of test: qHTS assay to identify small molecule antagonists of the retinoid-related orphan receptor gamma (ROR-gamma) signaling pathway (AID 1159521; further: nearly all actives have a fitted effect of over 50% in size; further: potency means the concentration at half of the fitted maximal effect). Put shortly: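 Readout: ONE-Glo luciferase luminescence, 30 min at room temperature. System: Tet-on RORγ CHO, RORE-LUC. Sequence: compound 2 h, doxycycline 1 uM final, 16 h at 37 C.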

Test [13] in a line: qHTS assay to identify small molecule agonists of the AP-1 signaling pathway - cell viability counter screen (AID 1159525; calls by dose curve; further: nearly all actives have a fitted effect of over 55% in size; further: potency means the concentration at half of the fitted maximal effect). In short, it runs like this:
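Each titration point was normalised to DMSO and tetra n-octyl ammonium bromide controls. The read was Cell Titer Glo luminescence after 30 min at RT, following 5 h compound exposure of ME-180 AP-1-bla cells at 37 °C.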

A short description of test [14]: qHTS assay to identify small molecule agonists of the AP-1 signaling pathway (AID 1159526; calls by dose curve).
The target of test [15] is Peroxisome proliferator-activated receptor delta (Homo sapiens) (UniProt Q03181). Kind of test: qHTS assay to identify small molecule agonists of the peroxisome proliferator-activated receptor delta (PPARd) signaling pathway (AID 743212; calls by dose curve). In short, it runs like this: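 Cells expressing a UAS-driven beta-lactamase reporter (PPARd-bla HEK293H) were given test compounds after a 5 h settle and kept at 37 C. Reporter activity was then measured as FRET fluorescence using LiveBLAzer B/G substrate.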

Test [16] is described as follows: qHTS assay to identify small molecule agonists of the vitamin D receptor (VDR) signaling pathway - cell viability counter screen (AID 743224). Further: nearly all actives have a fitted effect of over 50% in size. Further: potency means the concentration at half of the fitted maximal effect. Put shortly:
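In parallel with the bla FRET readout, cytotoxicity toward VDR-bla cells after 16 h compound exposure was assessed by CellTiter-Glo, with luminescence recorded after a 30 min room-temperature incubation.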

Test [17] deals with Bile acid receptor (Homo sapiens) (UniProt Q96RI1). Kind of test: qHTS assay to identify small molecule agonists of the farnesoid-X-receptor (FXR) signaling pathway (AID 743220; active means well fitted activation curve with a large enough effect in the signal ratio in the repeat runs, not every such curve was filed as active; the % refers to the signal ratio). In short, it runs like this: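 FXR-UAS-bla HEK 293T cells carrying a UAS-driven beta-lactamase reporter were plated for 5 h at 37C/5% CO2, then exposed to DMSO-dissolved Tox21 10K compounds for 16 h at 37C. A LiveBLAzer B/G FRET substrate was loaded for 2 h at room temperature before fluorescence reading.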

Test [18] can be described thus: qHTS assay to identify small molecule agonists of the endoplasmic reticulum stress response signaling pathway - cell viability counter screen (AID 1159517; calls by dose curve). Put shortly:
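Cpd-treated ESRE-bla HeLa (5 hr, 37 C) → LiveBLAzer 2 hr RT → CellTiter-Glo 30 min RT → luminescence.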

Test [19] deals with Bile acid receptor (Homo sapiens) (UniProt Q96RI1). The test can be described thus: qHTS assay to identify small molecule antagonists of the farnesoid-X-receptor (FXR) signaling pathway (AID 743217; active means well fitted inhibition curve with a large enough effect in the signal ratio in the repeat runs, not every such curve was filed as active; the % refers to the signal ratio). Put shortly:
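FRET fluorescence after 2 h room-temperature LiveBLAzer loading gives the readout. Prior step: FXR-bla HEK 293T cells, seeded and incubated 5 h, received test compounds plus 50 uM final CDCA for 16 h at 37 °C.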

Values joined by “and” are separate entries in the source; they are usually repeats but may differ in a detail not shown here. Identical values can stand only once. Results filed as inconclusive are left out. Some structures have more than one record in an assay (separate samples or runs), and their calls can disagree. Active and inactive are the calls of the source. Unless noted, the call rests on the fitted dose curve; in most records, active means well fitted curve in the direction sought with a large enough effect in the repeat runs; inconclusive means weak or mixed curves; inactive means no such curve, though single readings can be large; an effect the other way counts as inactive or inconclusive.

Chain of Peroxisome proliferator-activated receptor delta (Homo sapiens) (Q03181 whole entry, looked up): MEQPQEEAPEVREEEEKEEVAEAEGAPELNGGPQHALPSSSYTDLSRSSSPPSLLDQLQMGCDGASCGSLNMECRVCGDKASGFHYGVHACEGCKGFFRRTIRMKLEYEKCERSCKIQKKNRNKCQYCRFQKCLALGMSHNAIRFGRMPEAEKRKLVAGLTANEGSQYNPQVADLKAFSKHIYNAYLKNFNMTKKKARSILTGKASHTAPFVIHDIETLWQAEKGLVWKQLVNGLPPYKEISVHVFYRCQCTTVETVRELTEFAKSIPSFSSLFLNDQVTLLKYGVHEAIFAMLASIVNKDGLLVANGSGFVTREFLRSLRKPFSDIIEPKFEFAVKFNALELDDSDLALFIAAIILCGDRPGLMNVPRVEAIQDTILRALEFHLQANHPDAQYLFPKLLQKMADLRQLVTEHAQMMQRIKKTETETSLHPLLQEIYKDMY
Chain of Bile acid receptor (Homo sapiens) (Q96RI1 whole entry, looked up): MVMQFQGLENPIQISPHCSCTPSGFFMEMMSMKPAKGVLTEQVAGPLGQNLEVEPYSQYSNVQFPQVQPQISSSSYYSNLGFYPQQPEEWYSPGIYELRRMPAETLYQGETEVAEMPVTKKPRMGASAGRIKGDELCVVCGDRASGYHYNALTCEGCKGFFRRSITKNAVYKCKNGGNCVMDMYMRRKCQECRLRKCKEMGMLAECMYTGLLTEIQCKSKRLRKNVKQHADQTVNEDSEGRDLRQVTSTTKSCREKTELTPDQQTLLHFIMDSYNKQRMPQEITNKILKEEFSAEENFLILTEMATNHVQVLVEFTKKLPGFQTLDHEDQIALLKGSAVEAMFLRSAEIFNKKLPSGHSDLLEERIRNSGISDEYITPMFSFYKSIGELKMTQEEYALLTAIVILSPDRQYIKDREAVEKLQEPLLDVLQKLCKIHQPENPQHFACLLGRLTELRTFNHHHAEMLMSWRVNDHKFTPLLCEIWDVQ
Chain of Vitamin D3 receptor (Homo sapiens) (P11473 whole entry, looked up): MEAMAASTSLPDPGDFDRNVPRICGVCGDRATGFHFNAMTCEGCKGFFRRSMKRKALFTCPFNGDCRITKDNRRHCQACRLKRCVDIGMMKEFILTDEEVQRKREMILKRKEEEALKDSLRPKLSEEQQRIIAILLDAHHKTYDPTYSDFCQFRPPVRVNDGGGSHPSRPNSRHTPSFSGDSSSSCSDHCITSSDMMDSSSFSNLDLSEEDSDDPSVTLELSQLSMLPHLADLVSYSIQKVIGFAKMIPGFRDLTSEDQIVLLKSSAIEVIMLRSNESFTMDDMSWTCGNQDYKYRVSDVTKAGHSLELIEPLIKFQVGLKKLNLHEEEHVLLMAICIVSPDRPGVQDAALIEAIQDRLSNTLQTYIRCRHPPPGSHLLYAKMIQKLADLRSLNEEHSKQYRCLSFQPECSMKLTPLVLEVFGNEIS

With `CCCCCCCCCc1ccc(O)cc1`, the Potency result in test [1], in test [2], in [3], in [4], in [6] and in test [7] was “inactive” throughout. In addition, the Potency result in test [8] and in test [9] was “inactive” each time. For the same compound, in test [5], the compound was classed as inactive. Moreover, in test [10], the Potency was 61.8 µM (active) and inactive.

Turning to `O=C(O)c1nn(Cc2ccc(Cl)cc2Cl)c2ccccc12`, the Potency result in [11], in test [1], in test [3], in test [4], in [7] and in test [8] was “inactive” each time. In addition, the Potency entry in test [9], in test [10], in test [12] and in test [13] was “inactive” in each case. Also, the compound was classed as inactive in [5] and in [14].

Regarding `NC(=O)CN1CCCC1=O`, the Potency result in test [1], in test [3], in test [4], in test [7], in test [8] and in [9] was “inactive” throughout. In addition, the Potency result in test [10], in test [12] and in [13] was “inactive” each time. In addition, the outcome in test [5] and in test [14] was inactive.

For `CCCCC(C#N)(Cn1cncn1)c1ccc(Cl)cc1` (stereo not drawn), the Potency result in test [11], in test [15], in test [1], in test [2], in test [3] and in [4] was “inactive” throughout. In addition, the Potency entry in test [7], in test [8], in test [9], in test [10] and in test [13] was “inactive” in each case. Further, the result in test [14] was inactive.

In the case of `COP(=S)(OC)Oc1ccc(Sc2ccc(OP(=S)(OC)OC)cc2)cc1`, the Potency entry in [11], in [15], in test [1], in [2], in test [4] and in test [16] was “inactive” each time. In addition, the Potency entry in test [7], in [8], in test [9], in test [10], in test [12] and in [13] was “inactive” each time. In addition, the outcome in test [5] and in [14] was inactive.

Consider `CCOP(=O)(OCC)OCC`, for which the Potency result in test [11], in test [15], in test [1], in test [3], in test [4] and in [16] was “inactive” in each case. Besides, the Potency entry in test [7], in [8], in test [9], in [10], in test [12] and in [13] was “inactive” in each case. Further, the result in test [5] and in test [14] was inactive.

Consider `CCOP(=S)(OCC)OP(=S)(OCC)OCC`, for which the Potency entry in test [11], in test [15], in test [1], in test [17], in [4] and in test [7] was “inactive” each time. Moreover, the Potency entry in test [8], in [9], in test [10], in test [12] and in test [13] was “inactive” throughout. In [14], the compound was called inactive.

For the compound `O=C1C(Cl)=C(Cl)C(=O)c2ccccc21`, the Potency result in [15] is “inactive”. Also, the Potency in test [1] is 9.8 µM (active) and 6.17 µM (active); in test [3], 49 µM (active); in test [4], “inactive and 49 µM (active)”; in test [16], 4.38 µM (active) and 9.77 µM (active); in test [7], 6.94 µM (active) and 12.3 µM (active); in [8], 21.9 µM (active) and 12.3 µM (active). The Potency is 19.6 µM (active) and 49 µM (active) in test [18]; 5.46 µM (active) and 5.45 µM (active) in test [10]; 4.87 µM (active) and 12.2 µM (active) in test [12]; 11 µM (active) and 19.5 µM (active) in test [13].

Consider `CCC[CH2][Sn]([Cl])([Cl])[CH2]CCC`, for which the Potency in test [11] is 198 nM (active) and 61.6 nM (active); in test [1] it was 556 nM (active) and 155 nM (active); in [3] it was 140 nM (active) and 24.5 nM (active); in test [4], 222 nM (active) and 123 nM (active); in test [16] it was 249 nM (active) and 77.6 nM (active); in test [7], 1.11 µM (active) and 275 nM (active). For the same compound, the Potency in test [8] is 3.13 µM (active) and 2.45 µM (active); in test [18] it was 125 nM (active) and 38.9 nM (active); in test [10], 155 nM (active) and 122 nM (active); in test [12], 77.9 nM (active) and 96.9 nM (active).

As for `O=NN(c1ccccc1)c1ccccc1`, the Potency result in test [15], in test [1], in [19], in test [17], in test [4] and in test [7] was “inactive” in each case. The Potency result in [8], in test [9], in test [10], in [12] and in test [13] was “inactive” throughout. The compound was classed as inactive in test [14].

`Cc1cc(Cl)ccc1N=CN(C)C`: the Potency entry in [15], in [1], in test [2], in test [3], in [4] and in [6] was “inactive” throughout. The Potency result in test [16], in test [7], in test [8], in test [9], in test [10] and in [12] was “inactive” in each case. The Potency result in [13] was “inactive”. In addition, the compound was classed as inactive in test [5] and in test [14].
